Assay [1] has as its target Cell division control protein 42 homolog (Homo sapiens) (UniProt P60953). Briefly: activated mutant Cdc42 GTP-binding inhibitors, dose response, biochemical, multiplex bead flow cytometry, Bodipy-FL-GTP (AID 1333).
Assay [2] has the same target. Kind of assay: wildtype Cdc42 GTP-binding inhibitors, dose response, biochemical, multiplex bead flow cytometry, Bodipy-FL-GTP (AID 1334;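 active = fitted half-maximal concentration within the tested range, moderate curve steepness, significant signal drop, and little compound fluorescence or bead-linkage interference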). As to conditions: bead-based flow cytometry, Bodipy-FL-GTP binding to GST-Cdc42; at 100 µM (top of the series). (In flow cytometry, cells or beads pass a laser one at a time.)
Assay [3] has as its system Ras-related protein Rab-7a (dog), GTP binding. Kind of assay: Rab7 GTP binding inhibitors, potency, dose response, biochemical, wildtype, multiplex bead flow cytometry (AID 1336; call rule not given here).
For assay [4], the target named is Ras-related C3 botulinum toxin substrate 1 (Homo sapiens) (UniProt P63000). Briefly: wildtype Rac1 GTP binding inhibitors, dose response, biochemical, multiplex bead flow cytometry (AID 1340;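 active = dose curve with midpoint inside tested range, moderate steepness, plateau gap beyond fit error, low compound glow and bead-link interference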). As to conditions: GST-Rac1 beads, Bodipy-FL-GTP binding; at 100 µM (top of the series).
For assay [5], the target named is GTPase HRas (Homo sapiens) (UniProt P01112). Briefly: activated Ras mutant GTP binding inhibitors, dose response, biochemical, multiplex bead flow cytometry (AID 1341;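 active = dose-response curve with midpoint inside the tested range, moderate steepness, significant amplitude and little compound fluorescence or bead-attachment interference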;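 also: GST-tagged constitutively activated Ras mutant immobilized on beads and multiplexed with other GTPases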).
A short description of assay [6]: RPL19A-GFP modulators, yeast TOR pathway, confirmation, cell-based, S. cerevisiae, flow cytometry, cherry picks, mother/daughter gates (AID 2270;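 active = GFP response below 50% of the DMSO control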). Particulars: S. cerevisiae RPL19A-GFP strain, 3 h, at 10 µM, stronger effect = lower value, 100 = same GFP as DMSO wells.
Assay [7] in a line: LAP4-GFP expression modulators in yeast, confirmation, cell-based, cherry picks, flow cytometry, mother/daughter gates (AID 2271;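 active = GFP response above 150% of the DMSO control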;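 also: ratio of sample to DMSO plate mean so 100% equals DMSO level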). Particulars: S. cerevisiae LAP4-GFP strain, 3 h, at 10 µM, stronger effect = higher value.
Assay [8] can be described thus: modulators of MEP2-GFP levels in yeast, confirmation, S. cerevisiae, flow cytometry GFP, cherry picks (AID 2272;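 active = GFP response above 150% of the DMSO control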;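 also: ratio of well signal to plate DMSO mean so 100% equals DMSO level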). As to conditions: S. cerevisiae MEP2-GFP strain, 3 h, at 10 µM, stronger effect = higher value.
Assay [9] is described as follows: AGP1-GFP expression modulators, hit retest, confirmation, cell-based, flow cytometry, S. cerevisiae, cherry picks (AID 2273;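 active = GFP response above 150% of the DMSO level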;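 also: median GFP channel fluorescence over the whole cell population gate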). As to conditions: S. cerevisiae AGP1-GFP strain, 3 h, at 10 µM.
The nature of assay [10]: modulators of CIT2-GFP expression in yeast, confirmation, S. cerevisiae, GFP fusion, cherry picks, mother/daughter gates (AID 2274;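 active = GFP response above 150% of the DMSO level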). Particulars: S. cerevisiae CIT2-GFP strain, flow cytometry, 3 h, at 10 µM, stronger effect = higher value.
Where [11] appears, read: measured here: daughter cell gate.
The mark [12] stands for this setting: measured here: mother cell gate.
[13] abbreviates: measured here: daughter cell gate response.
The mark [14] stands for this setting: measured here: mother cell gate response.

The source of these data is PubChem BioAssay.

For some assays here: Entries with a potency or affinity are not part of this list. Active and inactive are the calls of the source.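 The calls were made as follows, unless noted: active = fitted half-maximal concentration within the tested dose range, moderate curve steepness, a statistically real signal drop, and little compound fluorescence or tag-binding interference; inactive = the rest.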

Sequence of Cell division control protein 42 homolog (Homo sapiens) (P60953 whole entry, looked up): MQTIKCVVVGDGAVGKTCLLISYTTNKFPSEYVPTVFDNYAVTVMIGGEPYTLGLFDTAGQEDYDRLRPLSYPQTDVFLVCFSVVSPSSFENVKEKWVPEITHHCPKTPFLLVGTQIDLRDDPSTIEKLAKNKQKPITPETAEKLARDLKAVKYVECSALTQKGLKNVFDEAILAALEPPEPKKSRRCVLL

Regarding `CCOC(=O)c1c(NC(=O)c2c(N)n(CCCOC)c3nc4ccccc4nc23)sc2c1CCCC2`, the call in [1], in assay [3] and in assay [5] was inactive. The fluorescence, percent of control (lower = inhibition) in assay [2] stood at 77.3%. Moreover, the GTP binding signal, raw median fluorescence (lower = inhibition) (MCF (arbitrary fluorescence units)) in assay [4] turned out to be 151.

With `C[C@H](O)[C@H]1CC[C@H]2[C@@H]3CCC4=CC(=O)CC[C@]4(C)[C@H]3CC[C@]12C`, the GFP response vs DMSO is 97.8% (inactive) in [6], 93% in assay [6] (setting [11]), 99.6% in [6] (setting [12]) and 95.7% (inactive) in [8]. Besides, the GFP response relative to DMSO in [7] is 117% (inactive); in [7] (setting [13]), 117%; in assay [7] (setting [14]), 120%. Moreover, the GFP response, % of DMSO in assay [9] was 93.7% (inactive); in assay [10], 96.5% (inactive); in assay [10] (setting [11]) it was 89.9%; in assay [10] (setting [12]), 98.7%.

With `Cc1ccccc1OCCCn1cc(C(=O)O)c2ccccc21`, the result in assay [1], in assay [3] and in assay [5] was inactive. In addition, the fluorescence, percent of control (lower = inhibition) in assay [2] was found to be 68.3%. For the same molecule, the GTP binding signal, raw median fluorescence (lower = inhibition) (MCF (arbitrary fluorescence units)) in [4] amounted to 37.8.

For the molecule `O=C1CN=C(c2ccccc2)c2cc(Br)ccc2N1Cc1cc(=O)n2ccccc2n1`, the outcome in assay [1] and in assay [5] was inactive. Also, in assay [2], the fluorescence, percent of control (lower = inhibition) was 47.5%. Also, the GTP binding signal, raw median fluorescence (lower = inhibition) (MCF (arbitrary fluorescence units)) in assay [4] came out at 216.

As to `CC(Oc1ccc(-c2ccccc2)cc1)C(=O)O` (configuration not stated), the molecule was classed as inactive in assay [1], in [3] and in [5]. For the same molecule, the fluorescence, percent of control (lower = inhibition) in assay [2] amounted to 126%. Further, the GTP binding signal, raw median fluorescence (lower = inhibition) (MCF (arbitrary fluorescence units)) in [4] was found to be 213.

As for `O=C1C(=O)c2ccccc2-c2ccccc21`, the GFP response vs DMSO is 122% (inactive) in assay [6], 106% in assay [6] (setting [11]), 116% in assay [6] (setting [12]) and 117% (inactive) in assay [8]. Further, the GFP response relative to DMSO was 171% (active) in assay [7], 143% in [7] (setting [13]) and 169% in assay [7] (setting [14]). The GFP response, % of DMSO in assay [9] is 126% (inactive); in assay [10], 88.7% (inactive); in [10] (setting [11]) it was 89.9%; in assay [10] (setting [12]), 82.6%.

For the molecule `O=C1CN=C(c2ccccc2F)c2cc(Cl)ccc2N1`, the GFP response vs DMSO was 99.3% (inactive) in assay [6], 99% in assay [6] (setting [11]), 99.1% in assay [6] (setting [12]) and 100% (inactive) in assay [8]. Besides, the GFP response relative to DMSO was 97.4% (inactive) in assay [7], 98.7% in [7] (setting [13]) and 98.3% in assay [7] (setting [14]). Further, the GFP response, % of DMSO in assay [9] is 98% (inactive); in assay [10] it was 107% (inactive); in [10] (setting [11]), 105%; in assay [10] (setting [12]) it was 111%.

For the molecule `O=C(O)c1cn(Cc2ccccc2Cl)c2ccccc12`, the outcome in assay [1], in assay [3] and in assay [5] was inactive. Further, the fluorescence, percent of control (lower = inhibition) in [2] turned out to be 64.9%. This molecule showed a GTP binding signal, raw median fluorescence (lower = inhibition) (MCF (arbitrary fluorescence units)) in [4] of 34.1.

Consider `COCCCn1c(N)c(C(=O)Nc2sc3c(c2C(=O)OC)CCCC3)c2nc3ccccc3nc21`, for which the molecule was called inactive in [1], in assay [3] and in [5]. Also, in [2], the fluorescence, percent of control (lower = inhibition) was found to be 85.2%. In assay [4], this molecule yielded a GTP binding signal, raw median fluorescence (lower = inhibition) (MCF (arbitrary fluorescence units)) of 139.

For `Cc1sc(-n2c(C)cc(C=C3C(=O)NC(=O)NC3=O)c2C)c(C#N)c1C`, the result in assay [1] and in assay [5] was inactive. Besides, in assay [2], the fluorescence, percent of control (lower = inhibition) turned out to be 27.5%. For the same molecule, the GTP binding signal, raw median fluorescence (lower = inhibition) (MCF (arbitrary fluorescence units)) in assay [4] came to 199.

`Cc1ccc(C)c(OCCn2cc(C(=O)O)c3ccccc32)c1`: in assay [1], the molecule was classed as inactive.

Turning to `O=C1NC(=S)N(Cc2ccco2)C(=O)/C1=C\c1cccs1`, the outcome in assay [1], in assay [3] and in assay [5] was inactive. Besides, the fluorescence, percent of control (lower = inhibition) in [2] is 54.7%. For the same molecule, the GTP binding signal, raw median fluorescence (lower = inhibition) (MCF (arbitrary fluorescence units)) in assay [4] was 167.

For `Cc1cc(C)cc(N2C(=O)NC(=O)/C(=C\C=C\c3ccco3)C2=O)c1`, the outcome in [1], in [3] and in [5] was inactive. In addition, the fluorescence, percent of control (lower = inhibition) in [2] was determined as 32.8%. For the same molecule, the GTP binding signal, raw median fluorescence (lower = inhibition) (MCF (arbitrary fluorescence units)) in assay [4] was 206.
